# Screening data as filed in PubChem BioAssay.
# An excerpt weighted towards active compounds, which were near 1.5% of everything screened.
# TMEM16A act: mouse TMEM16A channel activation, primary screen; Q8BHY3; HEK293 TMEM16A/YFP-H148Q/I152L, iodide quench fluorescence; hits give low values; B-score at 10 µM; hit rate 0.3% among 340,000; AID 623877;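 active means fluorescence-ratio B-score plate-corrected deviation score at least 3 library SD below zero, with starting fluorescence score within 5 deviations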;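 further: channel opened by trigger with iodide after compound preincubation; score built on the fluorescence ratio of max minus min over baseline; more negative score means more quench and so TMEM16A activation or potentiation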
# DAGLB inhibitor: diacylglycerol lipase beta (human) inhibition; inhibition, % at 5.17 µM; hit rate 0.059% among 340,000; AID 504411; Q8NCG7; HEK293T DAGLB membrane lysate, EnzChek fluorogenic substrate; in the data active means inhibition above about 34%
# hiPSC survival: enhancers of human iPSC single-cell survival | hiPSC single-cell survival, ATPlite luminescence; 100% = ROCK inhibitor wells, 0% = DMSO | survival enhancement, % at 20 µM | hit rate 0.044% among 360,000 | AID 602274; in the data active means survival enhancement above about 18%;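 further: cells exposed to compounds for 16 hours before the ATP read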
# ABCB6 inh MLPCN: blocks the human ABCB6 transporter; Q9NP58; K562-ABCB6 porphyrin accumulation, flow cytometry, 1 h; hits give low values; fluorescence ratio to DMSO, % at 10 µM; hit rate 0.19% among 360,000; AID 602162;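 active means fluorescence ratio to DMSO below 75%, the collection mean minus 3 SD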;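 further: signal is porphyrin accumulated inside mitochondria; lower ratio means ABCB6 inhibition with less porphyrin fluorescence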
# TMEM16A inh: blocks the mouse calcium-activated chloride channel TMEM16A; Q8BHY3; HEK293 TMEM16A/YFP iodide influx fluorescence, ionomycin; normalized B-score (activity score, 25-100; higher = stronger inhibition) at 10 µM; hit rate 1.2% among 310,000;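 active means ratio plate-corrected score three or more library SD toward inhibition, starting fluorescence score within five deviations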;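 further: score derived from kinetic fluorescence span divided by baseline fluorescence per well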
# Hits are given with their value; . = inactive; / = not tested or not shown.
SMILES,TMEM16A act,DAGLB inhibitor,hiPSC survival,ABCB6 inh MLPCN,TMEM16A inh
CC1CCCN(C(=O)COC(=O)CNS(=O)(=O)c2ccc3ccccc3c2)C1 (stereo unspecified),.,.,.,.,.
COc1ccc(N(CC(=O)NCc2ccco2)S(C)(=O)=O)cc1OC,.,.,.,.,.
Cc1ccc(S(=O)(=O)CC(=O)Nc2nc3ccc(S(N)(=O)=O)cc3s2)cc1,.,.,.,.,.
CSc1ncccc1C(=O)OCC(=O)c1ccccc1Br,-23,.,.,.,.
CNC[C@H](CC1CCCCC1)NC[C@H](Cc1ccccc1)NCCC12CC3CC(CC(C3)C1)C2,.,.,.,.,100
C=CCn1c(SCC(=O)N2CCN(c3ccc(F)cc3)CC2)nnc1-c1ccco1,.,.,.,.,25
Cc1ccc(NC(=O)CN(C)C(=O)COc2cccc3ccc(C)nc23)cc1,.,.,.,.,/
CC1=CC=CC2=NC(=O)CC(C)(C(=O)N(CC(=O)NC3CCCC3)c3ccc(F)cc3)N12 (stereo unspecified),.,.,.,.,.
Cc1ccsc1C(=O)N1CCC1(C)C(=O)Nc1ccc2c(c1)OCCO2 (stereo unspecified),/,/,.,.,/
COc1cc(C(=O)NCc2ccc(S(N)(=O)=O)cc2)ccc1OCC(=O)Nc1cccc(C(F)(F)F)c1,.,.,.,.,.
C/C(=N\Nc1nc2c(s1)CCCC2)c1ccc(Cl)cc1,-11,.,.,.,.
COc1ccccc1OCCn1ccnc1,.,.,.,.,.
O=C(Nc1cccc(Cl)c1N1CCCC1)c1ccc(Br)o1,.,.,.,.,25
COc1ccc(-c2cc(C(F)(F)F)nc(SCC(=O)N3CC(C)OC(C)C3)n2)cc1OC (stereo unspecified),-4.6,.,.,.,/
O=C(O)c1cc2c(N3CCC(Cc4ccccc4)CC3)ncnc2s1,.,.,.,.,.
CC1(C)Cc2ccccc2-c2nnc(SCc3ccccc3)n21,.,.,.,.,.
Cc1nnc(SCC(=O)N2CCN(S(=O)(=O)c3ccc(Cl)cc3)CC2)n(N)c1=O,-17,.,.,.,.
COC(=O)c1cc(C(=O)c2ccc(C(C)(C)C)cc2)c[nH]1,.,.,.,.,25
CCCOC(=O)Oc1ccc2c(=O)c(Oc3cc(C)cc(C)c3)coc2c1,.,.,25,.,.
CC(Oc1ccc(Cl)cc1Cl)C(=O)NNC(=O)c1ccncc1 (stereo unspecified),.,.,.,.,.
CCC1CCCCN1C(=O)c1cccc(S(=O)(=O)Nc2cc(C(F)(F)F)ccc2Cl)c1 (stereo unspecified),.,.,.,.,25
CC(OC(=O)c1cccc(S(=O)(=O)N2CCN(C)CC2)c1)C(=O)Nc1ccc(C(N)=O)cc1 (stereo unspecified),.,.,20.7,.,/
COc1ccccc1-c1cc(C(=O)N2CCc3ccccc3C2)c2ccccc2n1,/,/,/,/,100
Cc1noc(C)c1COc1cccc(C(=O)N(C)Cc2nc3ccccc3c(=O)[nH]2)c1,.,.,.,.,/
CN(c1ccc(C(=O)Nc2cccnc2)cc1)S(=O)(=O)c1ccccc1,-5,.,.,.,.
SMILES,TMEM16A act,DAGLB inhibitor,hiPSC survival,ABCB6 inh MLPCN,TMEM16A inh
NS(=O)(=O)c1ccc(NC(=S)NC(=O)C2CCCCC2)cc1,-4.7,.,.,.,.
Cc1ccc(OCC(=O)N(Cc2cccc(Cl)c2)C2CCS(=O)(=O)C2)cc1C (stereo unspecified),-40,.,.,.,.
N#CC(C#N)=C1C=CC=CN1/C(=C\c1ccccc1Cl)C(=O)c1ccccc1,-8.4,.,.,.,.
Cc1cccc(N(Cc2ccccc2)C(=O)CSC(C)C(=O)Nc2cc(C)on2)c1 (stereo unspecified),.,.,.,.,.
CCCc1cc(C(=O)Nc2ccc(C(=O)c3ccc(C)cc3)cc2)n(C)n1,.,.,.,.,100
Cn1c(=O)c2cc(NC(=S)NC3CCCCC3)ccc2n1Cc1ccc(Cl)cc1,/,/,.,.,/
C[C@H]1CN([C@@H](C)CO)S(=O)(=O)c2ccc(Br)cc2O[C@@H]1CN(C)C(=O)Cc1cccnc1,/,.,.,.,/
COC(=O)c1ccc(CSc2nc3scc(-c4cccs4)c3c(=O)[nH]2)o1,.,.,.,59.0,.
COc1ccc(-c2csc(Nc3ccccn3)n2)cc1OC,.,.,.,.,25
CCc1cccc(NC(=S)N2CCC(c3ccccc3)C2)c1 (stereo unspecified),-5.7,.,.,.,.
CN(Cc1ccco1)S(=O)(=O)c1ccc(CN2C(=O)c3cccnc3C2=O)s1,.,.,.,.,.
CCOC(=O)c1c(C)[nH]c(C)c1S(=O)(=O)N(C)CC(=O)NCc1cccc(Br)c1,.,.,.,.,.
O=C(NNC(=S)Nc1cccc(C(F)(F)F)c1)c1ccccc1Cl,.,.,.,.,25
CSCCC(NC(=O)c1ccc(Cl)cc1)C(=O)OCC(=O)NCc1ccco1 (stereo unspecified),.,.,.,.,.
Cc1nn(-c2cccc(Cl)c2)c2nc(C(F)(F)F)[nH]c(=O)c12,.,.,.,.,100
CC(C)(C)OC(=O)NCCCCCNC(=O)c1[nH]cnc1C(=O)N[C@@H](CCCCNC(=O)OC(C)(C)C)C(=O)OC(C)(C)C,.,.,.,67,.
CCc1ccc(NC(=O)CSc2nnc(CNC(=O)c3ccc(OC)cc3)o2)cc1,.,.,.,.,.
CCOC(=O)c1ccc(N=Nc2c(C)[nH]n(-c3ccccc3)c2=O)cc1,.,.,.,.,.
CC(=O)NC1CCCc2c1cnn2-c1ccc(C(C)(C)C)cc1 (stereo unspecified),.,.,.,.,.
O=C(CCNc1ccc(F)c(Cl)c1)c1ccco1,.,.,.,.,.
CSCC[C@@H](C(=O)O)N1Cc2ccccc2C1=O,.,.,.,.,.
Cc1cc(Br)cn2c(Cc3ccsc3)c(-c3ccc(F)cc3)nc12,/,/,.,.,/
COc1ccc(N2CCN(C(=O)CSc3nnc(-c4cc5ccccc5cc4O)n3C)CC2)cc1,.,.,.,.,.
COc1cc2oc3ccccc3c2cc1N(CC(=O)N1CCCCC1)S(=O)(=O)c1ccc(C)cc1,-29,.,.,.,.
COc1ccc(-n2nnnc2SCC(=O)Nc2cccc(O)c2)cc1,.,.,.,.,.
SMILES,TMEM16A act,DAGLB inhibitor,hiPSC survival,ABCB6 inh MLPCN,TMEM16A inh
Cc1ccc(CN2CCN(Cc3cn(C)nc3C)CC2CCO)o1 (stereo unspecified),.,.,22.4,.,.
COc1ccc(Cn2c(=O)[nH]c3cc(C(=O)N4CCN(c5ccccc5OC)CC4)ccc3c2=O)cc1,.,.,.,.,.
Cc1ccc(S(=O)(=O)c2c(N)n(Cc3ccco3)c3nc4ccccc4nc23)cc1C,.,.,.,.,25
O=C1c2ccccc2C(=O)N1CCc1nc(-c2ccccn2)no1,.,.,.,.,25
Cc1ccc(NC(=O)COC(=O)CCc2c(C)nc3nc(N)nn3c2C)cc1C,-23.4,.,.,.,/
O=[N+]([O-])c1ccccc1S(=O)NCc1c(Cl)cccc1Cl (stereo unspecified),/,/,.,.,/
CCOc1ccc(N2C(=O)C(CC(=O)Nc3ccc(F)cc3)N(Cc3ccccn3)C2=S)cc1 (stereo unspecified),.,.,.,.,.
